The entries come from a sample that favours hits as a whole.
14-3-3 PPI – modulators of human 14-3-3 gamma - Raf peptide interaction | P61981 | FP, 14-3-3gamma / TMR-pS259-Raf peptide binding | inhibition, % at 40 µM | 0.19% of 160,000 active | AID 422; in the data active means inhibition above about 30%
Target sequence (P61981 whole entry, looked up): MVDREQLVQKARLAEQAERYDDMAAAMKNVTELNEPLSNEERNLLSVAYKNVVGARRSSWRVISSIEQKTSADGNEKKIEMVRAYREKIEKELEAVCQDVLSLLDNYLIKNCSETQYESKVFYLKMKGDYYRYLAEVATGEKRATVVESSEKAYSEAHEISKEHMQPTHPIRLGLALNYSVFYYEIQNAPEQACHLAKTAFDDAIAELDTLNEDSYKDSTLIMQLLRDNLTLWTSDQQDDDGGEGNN
Each line names hits and unclear results; the compound was inactive in the other large screens; ! = a repeat was not active.

O=C(NCc1ccccc1)C1CCCN(c2nc3ccccc3o2)C1 (stereo unspecified)	none
CSc1ccc(-c2nc3ncccn3c2Nc2ccccc2C)cc1	none
O=C1C=C(C(F)(F)F)c2ccc(NC3CCCCC3)c3cccc1c23	14-3-3 PPI 131
CCN(CC)C(=O)C[n+]1ccc(C(N)=O)cc1	none
O=C(CC1(C(F)(F)F)NCCN1)c1ccccc1	none
Cc1cc(=O)oc2c(CN3CCCCC3)c(O)c(Cl)cc12	none
CCOc1ccc(NC(=O)c2cc(-c3cccs3)nc3ccccc23)cc1	none
CC1=C(C(=O)OCCOc2ccccc2)C(c2cccc([N+](=O)[O-])c2)NC(=O)N1C (stereo unspecified)	none
O=C(O)CCCCN1C(=O)c2ccccc2C1=O	none
Cc1[nH]c2ccccc2c1SCCNC(=O)c1ccc(Cl)c([N+](=O)[O-])c1	none
Oc1ccc2ccccc2c1C=Nc1cccc2ccccc12	none
CC(=O)C1=C(C)NC2(O)c3ccccc3C(=O)C12O (stereo unspecified)	none
Cc1cccc(-n2ccnc2SCC(=O)Nc2cccc(Cl)c2)c1	none
Cc1cccn2cc(-c3cccc(NC(=O)c4cc5ccccc5oc4=O)c3)nc12	none
CN(C(=O)c1ccc2c(c1N)C(=O)c1ccccc1C2=O)c1ccccc1	14-3-3 PPI 132
Clc1ccc(Sc2c(-c3ccccc3)nc3ncccn23)cc1	14-3-3 PPI 39
NCCCn1nnc2ccccc21	none
Cc1cc(=O)oc(C)c1C(=O)NCc1ccccn1	14-3-3 PPI 45!
c1cc2c(cc1C1CC1)OCCO2	none
O=C(Nc1ccc2c(c1)C(=O)c1ccccc1C2=O)c1ccc(Br)cc1	none
O=C1C(Nc2ccccc2)=CC(=NS(=O)(=O)c2cccs2)c2ccccc21	none
CCOc1ccc(N=Cc2c(O)c(C(=O)Nc3ccccc3OC)cc3ccccc23)cc1	14-3-3 PPI 59.4
Cc1ccc(-c2cc(C(=O)Nc3ccc(S(N)(=O)=O)cc3)c3ccccc3n2)o1	none
COc1ccccc1NC(=O)c1cc2ccccc2c(C=Nc2ccc(Cl)cc2)c1O	none
COc1ccc2cc3cc(C(=O)NC(C)CCc4ccccc4)sc3nc2c1 (stereo unspecified)	none
CCOc1ccc(NC(=O)c2ccc(F)c(S(=O)(=O)NCc3ccc(F)cc3)c2)cc1	none
CCCCOC(=O)N1CCOCCOCCN(C(=O)OCCCC)CCOCCOCC1	none
O=[N+]([O-])c1cc(S(=O)(=O)C(Cl)(Cl)Br)ccc1NC1CCCCC1	none
Cc1ccccc1NS(=O)(=O)c1ccc2c(c1)C1C=CCC1C(c1ccc(C(=O)O)cc1)N2 (stereo unspecified)	none
O=C(O)c1cc(N2C(=O)c3cccc4c([N+](=O)[O-])ccc(c34)C2=O)ccc1O	none
COc1ccc(C2C(C(=O)N(C)Cc3ccccc3)c3cc(OC)c(OC)cc3C(=O)N2C)cc1 (stereo unspecified)	none
Cc1csc(NC(=O)CSc2nsc(SCC(=O)Nc3nc(C)cs3)c2C#N)n1	14-3-3 PPI 75
CCOC(=O)c1ccc(N2C(=O)c3cccc4c(Cl)ccc(c34)C2=O)cc1	none
CCC(=O)OCCNc1ccc2noc3c2c1C(=O)c1ccccc1-3	14-3-3 PPI 141
CC1(C)Cc2c(sc3nc(SCC(=O)Nc4ccccc4)nc(N)c23)CO1	none
COc1ccc(-c2nc(NC(C)=O)sc2C)cc1[N+](=O)[O-]	none
CCCc1cc2c(=O)c(-c3ccc4c(c3)OCO4)c(C)oc2cc1OC	none
O=C(Nc1ccccc1)c1cc2ccccc2c(C=Nc2ccc(Cl)cc2)c1O	none
COc1ccc(-c2nc(CSCC(=O)NCC3CCCO3)c(C)o2)cc1OC (stereo unspecified)	none
Cc1nc2nc(Cc3ccccc3)[nH]n2c(=O)c1Cl	none
Cc1cc(=O)oc2c(CN3CCC(C)CC3)c(O)c(Cl)cc12	14-3-3 PPI 60.5
CCc1cccc(NC(=O)c2cc3cc4ccc(OC)cc4nc3o2)c1	none
CCOc1ccc(N=Cc2c(O)c(C(=O)Nc3ccccc3)cc3ccccc23)cc1	14-3-3 PPI 71.5
O=C(CSc1nnc(-c2ccccc2O)n1Cc1ccccc1)Nc1ccc(Br)cc1	none
CCOC(=O)C(NC(=O)c1ccco1)(Nc1sc2c(c1C#N)CCCC2)C(F)(F)F (stereo unspecified)	none
CCN(C(=O)c1cc2cc3ccc(OC)cc3nc2o1)c1cc(C)ccc1C	none
O=C(O)C1Cc2c([nH]c3ccccc23)C(c2ccccc2)N1 (stereo unspecified)	none
O=C1CCCC2=C1C1(O)C(=O)c3ccccc3C1(O)O2 (stereo unspecified)	14-3-3 PPI 56
O=[N+]([O-])c1nn(-c2ccc3c(c2)OCCO3)n(O)c1=NCCc1ccccc1	none
COc1cc(NS(=O)(=O)c2ccc(C)cc2)c2ncccc2c1	none
O=C1c2cccc3c(N4CCCCC4)ccc(c23)C(=O)N1c1ccccc1	none
CC(NC(=O)C1CCCN(c2nc3ccccc3o2)C1)c1ccccc1 (stereo unspecified)	none
O=C(O)C1Cc2c([nH]c3ccccc23)CN1 (stereo unspecified)	none
CCc1c(C(=O)N2CCN(c3ccccn3)CC2)[nH]c(C)c1C(C)=O	none
COc1cccc(Oc2cc([N+](=O)[O-])cc3c2C(=O)Nc2ccccc2O3)c1	14-3-3 PPI 61
NCCNc1ccc2c3c(cccc13)C(=O)N(c1ccc(Cl)cc1)C2=O	14-3-3 PPI 63
COc1ccc(S(=O)(=O)NCCC(=O)NCC2CCCO2)cc1 (stereo unspecified)	none
Cc1nc2nc(-c3ccccc3)[nH]n2c(=O)c1Cc1ccccc1	none
CCN(CC)c1ccc(-c2cc(C#N)on2)cc1	14-3-3 PPI 41
C[C@H](Cc1ccc(O)c(O)c1)[C@@H](C)Cc1ccc(O)c(O)c1	none
O=C(NCc1ccccc1Cl)C(Cc1ccccc1)NS(=O)(=O)c1ccc(Br)s1 (stereo unspecified)	none
O=C(Nc1ccccc1C(F)(F)F)c1cnn2c(C(F)(F)F)cc(-c3cccs3)nc12	none
COc1ccccc1NC(=O)c1coc(=O)c2ccccc12	none
O=C(Nc1ccccc1-c1nc2ccccc2[nH]1)c1cc(=O)c2ccccc2o1	none
Cc1ccccc1CS(=O)(=O)Cc1ccc(C(=O)NCc2ccco2)o1	none
CC(=O)c1c(C)[nH]c(C(=O)Nc2cc(C)ccc2C)c1C	none
Nc1nc(N)nc(-c2ccccc2)n1	none
O=C(C1=C(O)C(=O)N(c2nncs2)C1c1cccc(Br)c1)c1cccs1 (stereo unspecified)	14-3-3 PPI 83.9
CCn1cc(C(=O)N2CCc3ccccc3C2)c(=O)c2cc(S(=O)(=O)N3CCC(C)CC3)ccc21	none
COc1cc(C=C2N=C(SC)SC2=O)cc(OC)c1OC	none
CC(C)(C)c1cc(C(=O)CNC2=NCCC2)cc(C(C)(C)C)c1O	none
COc1ccc(N2C(=O)C3C4c5ccccc5C(CO)(c5ccccc54)C3C2=O)c([N+](=O)[O-])c1 (stereo unspecified)	none
COc1ccc(Nc2ccc3c4c(ncnc24)-c2ccccc2C3=O)cc1	none
CC(=O)N1c2ccc(S(=O)(=O)CCC(=O)Nc3cc(C)ccc3C)cc2CC1C (stereo unspecified)	14-3-3 PPI 34
Cc1ccccc1CS(=O)(=O)Cc1ccc(C(=O)NCc2ccccn2)o1	14-3-3 PPI 33
COCCN1C(=O)C(O)=C(C(C)=O)C1c1ccc([N+](=O)[O-])cc1 (stereo unspecified)	none

Screens deposited in PubChem by Emory University Molecular Libraries Screening Center.
